# How the values were obtained:
# Assay in all cases: PBM binding z-score (relative to random genomic background probes); higher = stronger binding; sequences stand for … in GC…GCGATTGACAGCGTAGAATGAAGG
# [1] = test system: FXR:RXRa (NR concentration 270 nM, RXRa partner concentration 90 nM)
# How it was run: (§1)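 The probes on custom Agilent 4×180K protein-binding microarrays were double-stranded, with 34-nt variable regions bearing direct-repeat seeds, single-nucleotide variants, half-site ablations and random human genomic background sequences. Incubation lasted 1 h with ligand-free nuclear receptor dimers in PBS pH 7.4, 2% milk, 0.02% Triton X-100, 1 mM DTT, 0.2 mg/mL BSA and 0.4 mg/ml salmon testes DNA. Antibodies against each partner (one per run) detected bound dimers, and fluorescence scans were regression-normalized. Binding z-scores take the random background probes as reference.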
# [2] = test system: LXRa:RXRa (NR concentration 270 nM, RXRa partner concentration 90 nM)
# How it was run: as §1
# [3] = test system: LXRa homodimer (NR concentration 270 nM)
# How it was run: as §1
# [4] = test system: LXRb:RXRa (NR concentration 270 nM, RXRa partner concentration 90 nM)
# How it was run: as §1
# [5] = test system: LXRb homodimer (NR concentration 270 nM)
# How it was run: as §1
# [6] = test system: PPARa:RXRa (NR concentration 270 nM, RXRa partner concentration 90 nM)
# How it was run: as §1
# [7] = test system: PPARg:RXRa (NR concentration 180 nM, RXRa partner concentration 90 nM)
# How it was run: as §1
# [8] = test system: PPARg:RXRa 270nM:90nM, anti-RXR (NR concentration 270 nM, RXRa partner concentration 90 nM)
# How it was run: as §1
# [9] = test system: PPARg:RXRa 30nM:10nM, anti-RXR (NR concentration 30 nM, RXRa partner concentration 10 nM)
# How it was run: as §1
# [10] = test system: PPARg:RXRa 90nM:30nM, anti-RXR (NR concentration 90 nM, RXRa partner concentration 30 nM)
# How it was run: as §1
# [11] = test system: PPARg:RXRa DBDmut IVT, anti-RXR (DBD mutation: RXRa K156A/R161A, NR concentration 270 nM, RXRa partner concentration 90 nM)
# How it was run: as §1
# [12] = test system: PPARg:RXRa IVT, anti-PPARg (NR concentration 270 nM, RXRa partner concentration 90 nM)
# How it was run: as §1
# [13] = test system: PPARg DBDmut:RXRa IVT, anti-PPARg (DBD mutation: PPARg1 K132A/R137A, NR concentration 270 nM, RXRa partner concentration 90 nM)
# How it was run: as §1
# [14] = test system: PPARg DBDmut IVT, anti-PPARg (DBD mutation: PPARg1 K132A/R137A, NR concentration 270 nM)
# How it was run: as §1
# [15] = test system: PPARg homodimer (NR concentration 180 nM)
# How it was run: as §1
# [16] = test system: PXR:RXRa (NR concentration 270 nM, RXRa partner concentration 90 nM)
# How it was run: as §1
# [17] = test system: PXR homodimer (NR concentration 270 nM)
# How it was run: as §1
# [18] = test system: RARa:RXR (NR concentration 270 nM, RXRa partner concentration 90 nM)
# How it was run: as §1
# [19] = test system: RARa homodimer (NR concentration 270 nM)
# How it was run: as §1
# [20] = test system: RARb:RXRa (NR concentration 270 nM, RXRa partner concentration 90 nM)
# How it was run: as §1
Sequence,PBM binding z-score [1],PBM binding z-score [2],PBM binding z-score [3],PBM binding z-score [4],PBM binding z-score [5],PBM binding z-score [6],PBM binding z-score [7],PBM binding z-score [8],PBM binding z-score [9],PBM binding z-score [10],PBM binding z-score [11],PBM binding z-score [12],PBM binding z-score [13],PBM binding z-score [14],PBM binding z-score [15],PBM binding z-score [16],PBM binding z-score [17],PBM binding z-score [18],PBM binding z-score [19],PBM binding z-score [20]
AGTCAAAGTTCAGGAAGAGGTAACGTAAAGCACG,3.92,3.76,0.911,2.07,0.602,3.54,4.98,4.92,1.98,3.88,0.106,2.18,0.684,0.616,2.21,2.84,0.943,3.04,0.831,4.45
CGTACTGGGCCACGAAAGGTCATTGATTCAGTGA,4.13,4.99,5.16,4.46,0.336,4.75,4.87,4.93,2.22,4.16,5.64,5.82,1.54,0.503,4.05,5.71,2.11,5.78,1.22,4.17
GCGTCTGGGGCATCAGCAGGTTACCATAACTTAA,-0.332,-0.363,-0.529,0.524,-0.962,0.996,0.169,0.239,-0.644,-0.174,2.39,1.72,-0.946,-0.371,0.169,-0.00705,-0.377,0.336,-0.422,0.978
TAGCCTAGGTCAGATCGGGCCAGTATACGCTATA,1.61,1.09,-0.264,0.666,-0.213,1.7,0.85,0.845,-0.133,0.327,0.415,1.78,0.225,-0.375,0.0641,1.01,-0.518,1.42,-0.937,3.02
TCTATTAGGTGATTAGGGCAACCGAAACAGCGGA,0.654,0.587,0.0646,0.425,0.526,1.86,2.13,2.98,3.56,2.97,4.87,4.81,2.12,1.04,0.876,0.422,0.211,0.593,0.993,1.37
CCTAGTTGGTCAGTAGGTCACACACCGGATATGA,1.75,1.75,1.22,1.64,0.533,3.62,4.58,4.46,2.18,3.85,4.79,5.74,0.241,0.396,3.06,1.68,0.364,2.76,2.47,2.91
CGTGAAAGTTCAAGGTAACGTAACAGAAAGCAGC,5.94,5.62,2.82,3.12,0.85,4.54,3.2,4.01,1.51,3.03,0.31,1.59,1.08,0.978,2.81,4.03,2.44,3.46,0.962,4.93
